Experimental data from the supplement of paper PMC6555819.

What was measured:
Assay in all cases: PBM binding z-score (relative to random genomic background probes); higher = stronger binding; sequences stand for … in GC…GCGATTGACAGCGTAGAATGAAGG
[1] = tested on: FXR:RXRa (NR concentration 270 nM, RXRa partner concentration 90 nM)
Procedure, shortened: (§1)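 Regression normalization was applied to scanned fluorescence from custom Agilent 4×180K protein-binding microarrays. Before scanning, arrays were incubated 1 h with ligand-free nuclear receptor dimers, and binding was detected with antibodies against each partner (one per run). Binding z-scores use the random background probes as reference.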

[2] = tested on: LXRa:RXRa (NR concentration 270 nM, RXRa partner concentration 90 nM)
Procedure, shortened: as §1

[3] = tested on: LXRa homodimer (NR concentration 270 nM)
Procedure, shortened: as §1

[4] = tested on: LXRb:RXRa (NR concentration 270 nM, RXRa partner concentration 90 nM)
Procedure, shortened: as §1

[5] = tested on: LXRb homodimer (NR concentration 270 nM)
Procedure, shortened: as §1

[6] = tested on: PPARa:RXRa (NR concentration 270 nM, RXRa partner concentration 90 nM)
Procedure, shortened: as §1

[7] = tested on: PPARg:RXRa (NR concentration 180 nM, RXRa partner concentration 90 nM)
Procedure, shortened: as §1

[8] = tested on: PPARg:RXRa 270nM:90nM, anti-RXR (NR concentration 270 nM, RXRa partner concentration 90 nM)
Procedure, shortened: as §1

[9] = tested on: PPARg:RXRa 30nM:10nM, anti-RXR (NR concentration 30 nM, RXRa partner concentration 10 nM)
Procedure, shortened: as §1

[10] = tested on: PPARg:RXRa 90nM:30nM, anti-RXR (NR concentration 90 nM, RXRa partner concentration 30 nM)
Procedure, shortened: as §1

[11] = tested on: PPARg:RXRa DBDmut IVT, anti-RXR (DBD mutation: RXRa K156A/R161A, NR concentration 270 nM, RXRa partner concentration 90 nM)
Procedure, shortened: as §1

[12] = tested on: PPARg:RXRa IVT, anti-PPARg (NR concentration 270 nM, RXRa partner concentration 90 nM)
Procedure, shortened: as §1

[13] = tested on: PPARg DBDmut:RXRa IVT, anti-PPARg (DBD mutation: PPARg1 K132A/R137A, NR concentration 270 nM, RXRa partner concentration 90 nM)
Procedure, shortened: as §1

[14] = tested on: PPARg DBDmut IVT, anti-PPARg (DBD mutation: PPARg1 K132A/R137A, NR concentration 270 nM)
Procedure, shortened: as §1

[15] = tested on: PPARg homodimer (NR concentration 180 nM)
Procedure, shortened: as §1

[16] = tested on: PXR:RXRa (NR concentration 270 nM, RXRa partner concentration 90 nM)
Procedure, shortened: as §1

[17] = tested on: PXR homodimer (NR concentration 270 nM)
Procedure, shortened: as §1

[18] = tested on: RARa:RXR (NR concentration 270 nM, RXRa partner concentration 90 nM)
Procedure, shortened: as §1

[19] = tested on: RARa homodimer (NR concentration 270 nM)
Procedure, shortened: as §1

[20] = tested on: RARb:RXRa (NR concentration 270 nM, RXRa partner concentration 90 nM)
Procedure, shortened: as §1

Sequence | PBM binding z-score [1] | PBM binding z-score [2] | PBM binding z-score [3] | PBM binding z-score [4] | PBM binding z-score [5] | PBM binding z-score [6] | PBM binding z-score [7] | PBM binding z-score [8] | PBM binding z-score [9] | PBM binding z-score [10] | PBM binding z-score [11] | PBM binding z-score [12] | PBM binding z-score [13] | PBM binding z-score [14] | PBM binding z-score [15] | PBM binding z-score [16] | PBM binding z-score [17] | PBM binding z-score [18] | PBM binding z-score [19] | PBM binding z-score [20]
CTACCAAGGTGGACAAGGTCGTTGATTACTATTC | 0.175 | 0.496 | 0.259 | 0.805 | -0.653 | 0.861 | 0.061 | 0.155 | -0.189 | -0.0308 | 0.0779 | 0.0174 | -1.17 | 0.143 | 0.0242 | 1.28 | 0.687 | 1.16 | 0.219 | 0.561
TCTATTAGTTGATTATGGCAACCGAAACAGCGGA | 0.958 | 0.726 | 0.306 | 0.64 | 1.08 | 0.209 | 0.113 | 1.91 | 4.11 | 3.45 | 2.17 | 0.613 | 1.3 | 1.66 | 1.37 | 0.553 | 0.671 | 0.747 | 1.89 | 0.407
TAGCCTAGGTCAGGGGCCAGTATACCACGCGAAC | 1.76 | 1.34 | -0.415 | 1.88 | -0.376 | 2.61 | 2.83 | 2.96 | 0.91 | 2.43 | 0.374 | 2.32 | 0.429 | 0.131 | 0.542 | 0.506 | -0.579 | 1.42 | -0.0424 | 3.22
